In the library only some 3.2% were active in any assay of this set; here they are far more common.
PLK1 PBD block – qHTS for Inhibitors of PLK1-PDB (polo-like kinase 1 - polo-box domain): Primary Screen | Plk1 PBD binding of FITC phosphopeptide, fluorescence polarization | AID 720504, 2013 | Potency, µM, without a hit: max response, negative = inhibition, most hits filed as inhibitors | hit rate 2.8% among 360,000 | Serine/threonine-protein kinase PLK1 (Homo sapiens), P53350; note: potency is the fitted concentration of half-maximal effect; series mostly up to about 57 µM; nearly all actives have a fitted effect of over 65% in size
USP2a inh – qHTS Assay for Inhibitors of Ubiquitin-specific Protease USP2a Using CHOP2 as the Reporter | hit rate 0.01% among 330,000 | AID 463254, 2010 | Ubiquitin carboxyl-terminal hydrolase 2 (Homo sapiens), O75604 | Potency, µM (titrated, usually from 38.3 µM), for inactives: at the highest dose activity change, negative = inhibition, usual class: inhibitors | USP2 core, Ub-CHOP2 coupled fluorogenic reporter, 485/531;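 note: potency is the fitted concentration of half-maximal effect; plate controls were DMSO wells for no effect and full inhibition by NEM control for full effect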
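USP2 core (10nM final) preincubated 30min RT with compound in 20mM Tris-HCl pH 8.0, 2mM CaCl2, 2mM beta-mercaptoethanol, 0.05% CHAPS; 25nM Ub-CHOP2 plus 25nM reporter substrate added, fluorescence (Ex485/Em531) read after 60min.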
FBPA coupling cs – qHTS Assay for Inhibitors of Fructose-1,6-bisphosphate Aldolase from Giardia Lamblia: Coupling assay counterscreen | coupling enzyme system counterscreen, AmpLite Red fluorescence | activity change, negative = inhibition, % at 58.2 µM, hits read low | hit rate 0.67% among 290,000 | AID 2472, 2010; in the data active = activity change below about -30%
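Activity here indicates interference with the coupling reaction, not aldolase inhibition. Compounds at 57.5 uM final met coupling enzymes for 10 min at RT; substrate and AmpLite Red detection followed, with a 525/598 nm fluorescence read after 20 min.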
USP1 inh – Inhibitors of USP1/UAF1: Primary Screen; recombinant USP1/UAF1, Ub-Rhodamine cleavage fluorescence; hit rate 0.23% among 390,000; Potency, µM (top dose mostly 57.1 µM), for the others: top-dose activity change, negative = inhibition, most hits filed as inhibitors; note: potency is the fitted concentration of half-maximal effect; nearly all actives have a fitted effect of over 60% in size
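In this screen, compounds sit with the deubiquitinase complex (1nM) for 15 min at room temperature before Ub-Rho is added at 150nM final. Fluorescence rise is then followed for 6 reads every 60 seconds.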
VDR inh – Inhibitors of the vitamin D receptor (VDR): qHTS; VDR-SRC2-3 peptide fluorescence polarization, 2 h; Potency, µM, for the others: max response, negative = inhibition, actives largely listed as inhibitors; hit rate 0.93% among 400,000; AID 504847, 2011; note: potency is the fitted concentration of half-maximal effect
Target sequence (P11473 whole entry, looked up): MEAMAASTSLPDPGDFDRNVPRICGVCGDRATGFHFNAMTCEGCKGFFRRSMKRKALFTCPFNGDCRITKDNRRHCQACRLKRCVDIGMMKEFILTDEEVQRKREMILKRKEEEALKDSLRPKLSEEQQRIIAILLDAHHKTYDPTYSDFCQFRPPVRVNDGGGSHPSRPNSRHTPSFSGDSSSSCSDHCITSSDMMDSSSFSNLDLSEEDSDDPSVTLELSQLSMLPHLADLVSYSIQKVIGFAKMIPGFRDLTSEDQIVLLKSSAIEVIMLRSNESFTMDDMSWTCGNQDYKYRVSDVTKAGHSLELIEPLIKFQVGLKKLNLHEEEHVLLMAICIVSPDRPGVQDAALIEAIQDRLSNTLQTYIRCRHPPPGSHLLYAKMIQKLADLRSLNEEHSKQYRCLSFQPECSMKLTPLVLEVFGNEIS
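After 23 nl compound addition and a short centrifugation, plates sat for 2 hours at ambient temperature; polarization of fluorescence then indicated loss of VDR binding to peptide SRC2-3.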
GALK inh – qHTS Assay for Inhibitors of Human Galactokinase (GALK). P51570. Purified GALK, Kinase-Glo residual ATP luminescence. Potency, µM (doses to about 57.5 µM), without a hit: at the highest dose activity change, negative = inhibition, actives largely listed as inhibitors. hit rate 0.007% among 270,000. AID 1868, 2009; note: potency is the fitted concentration of half-maximal effect
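GALK at 5 nM final was combined with compound, 35 uM ATP and 100 uM galactose in HEPES pH8.0 with MgCl2 and DTT. The reaction ran one hour at room temperature before luminescent ATP detection.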
* hit, by the source's call; ? = inconclusive; nt = not tested or not shown. Unless noted, calls come from the whole dose curve; as a rule, active = well fitted curve in the direction sought with a large enough effect; inconclusive = small, poorly fitted or top-dose-only effect, or another doubt; inactive = no such curve, though single readings can be large; an effect the other way counts as inactive or inconclusive. Unless noted, % is set by controls: 0 for no effect and ±100 for the full control effect.

SMILES	PLK1 PBD block	USP2a inh	FBPA coupling cs	USP1 inh	VDR inh	GALK inh
O=c1c2cc(N3CCOCC3)ccc2[nH]c(=S)n1Cc1ccccn1	-10%	2%	-41*	-14%	-6%	0%
CC(=O)N1c2ccc(S(=O)(=O)NC(CC(=O)O)c3ccc(Br)cc3)cc2CC1C (centres undefined)	27µM*	-1%	13	-21%	?	-2%
O=C(NN=C1CCCC1)NC1CCCCC1	-4%	4%	4	-16%	-27%	-5%
CSc1nc(-c2ccccc2)c(C#N)c(=O)[nH]1	27µM*	-10%	5	-21%	-24%	4%
Cc1cc(C(=O)Nc2cccc([N+](=O)[O-])c2)c(C)o1	-10%	2%	-2	-21%	-19%	2%
Cc1cc(C)cc(-n2c(=O)c3ccccc3n(CC(=O)NCC3CCCO3)c2=O)c1 (centres undefined)	-9%	1%	0	-16%	-11%	-2%
Nc1cccc2c1C(=O)N(C(=O)/C=C/c1cccc(F)c1)C2=O	?	2%	-1	-22%	40µM*	1%
C[C@H](CO)N1C[C@H](C)[C@@H](CN(C)S(=O)(=O)c2ccccc2)Oc2ccc(NC(=O)c3ccncc3)cc2C1=O	-1%	3%	nt	-18%	19%	nt
COc1ccc(NC(=O)CN(C)S(=O)(=O)c2cnc[nH]2)cc1	-12%	5%	nt	-12%	-9%	-2%
O=C(Nc1ccccc1[N+](=O)[O-])c1cncc(Br)c1	30µM*	2%	1	-12%	-21%	-1%
CN(C)S(=O)(=O)c1cccc(NC(=S)Nc2cc(Cl)cc(Cl)c2)c1	?	-1%	0	-11%	-10%	0%
CC1CN(C(=O)c2cc3cc([N+](=O)[O-])ccc3oc2=O)CC(C)O1 (centres undefined)	-11%	-2%	2	-18%	-13%	-1%
CC1=CC(=O)Nc2ccccc2S1	-17%	nt	nt	22µM*	-15%	nt
O=C(O)/C(=C\c1ccccc1Cl)c1ccc(S(=O)(=O)N2CCCCC2)s1	-12%	0%	19	-22%	-6%	0%
CCOC(=O)c1c(N2C(=O)Nc3ccccc3N2O)n[nH]c1-c1cccc(Cl)c1	-10%	-10%	8	-27%	-13%	-1%
COc1ccc(-n2[nH]c(C)cc2=O)cc1	-5%	-1%	-32*	?	5%	0%
O=C(CSc1nnc(NC2CCCCC2)s1)NC1CCS(=O)(=O)C1 (centres undefined)	-5%	2%	0	-4%	15%	1%
Cc1cc(C(=O)COC(=O)c2cc(O)c3ccccc3c2O)c(C)n1CC1CCCO1 (centres undefined)	8.4µM*	2%	-46*	?	71µM*	11%
CC(C)CC(NC(=O)CC12CC3CC(CC(C3)C1)C2)C(=O)NC1=NCCS1 (centres undefined)	15µM*	-1%	2	-18%	71µM*	0%
CSc1nc(C)cc(C)c1C#N	2%	-1%	nt	-17%	-1%	-1%
Cc1noc(C)c1CSc1nnc(-c2ccccc2)n1N	21µM*	6%	1	-7%	?	0%
CSc1ccc(CNC(=O)c2ccc(NC(=O)c3nsc4ccccc34)cc2)cc1	nt	nt	nt	-18%	-12%	nt
COc1ccccc1CCNC(=O)CCc1c(C)c2cc3c(C)c(C)oc3cc2oc1=O	nt	nt	nt	12%	1%	nt
O=C(NNc1ccccc1)C(=O)NNS(=O)(=O)c1ccc([N+](=O)[O-])cc1	-5%	2%	5	-3%	-5%	0%
CCOc1ccc(C(=S)NC2CCCCC2)cc1	27µM*	-1%	1	-10%	-16%	-3%
CC[n+]1ccc(/C=C2\Sc3ccccc3N2CCCS(=O)(=O)[O-])c2ccccc21	-23%	2%	1	-10%	-19%	5%
COc1ccc2cc(C3CC(c4cccs4)=NN3S(C)(=O)=O)c(Cl)nc2c1 (centres undefined)	6.7µM*	2%	0	-24%	-28%	-2%
